For test [1], the system named is Wnt5a (protein binding on small-molecule microarray). The test can be described thus: small molecules binding Wnt5a protein – biophysical, small-molecule microarray, 635/667 nm fluorescence, primary screen (AID 1142).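 Also: fluorescence read at 667 nm with signal to noise per printed feature.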 As to conditions: 635 nm fluorescence, higher = more signal.
Test [2] can be described thus: ATP-based viability of Huh7 replicon cells – cell-based, CellTiter-Glo luminescence, basal, 48 h, cytotoxicity control for HCV replication inhibitor project, primary screen (AID 1143).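 Also: Huh7 hepatoma cells carrying a hepatitis C replication reporter with no stimulus; test concentration not given here.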 To be noted: higher = more signal, called active from +8 up or from −8 down. (In general: In antiviral work, replicon cells carry a viral genome segment that copies itself.)
Test [3] is described as follows: Pseudomonas biofilm growth suppression – PAO1 strain, BacTiter-Glo luminescence, LB-PBS, primary screen (AID 1144). To be noted: P. aeruginosa PAO1 biofilm, 12 h, higher = more signal.
The nature of test [4]: basal CRE-LacZ reporter activity in PC12 – cell-based, unstimulated, primary screen (AID 1145). To be noted: no forskolin, luminescence, 4.5 h, higher = more signal, called active from +8 up or from −8 down.
Test [5] in a line: forskolin-driven CRE-LacZ activity in PC12 – cell-based, CRE-LacZ reporter, forskolin-stimulated, primary screen (AID 1146).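 Also: PC12 cells with 6xCRE LacZ reporter stimulated by forskolin 10 µM; beta-galactosidase reporter signal reflecting CREB driven transcription.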 To be noted: luminescence, 4.5 h, higher = more signal, called active from +8 up or from −8 down.
Test [6] addresses Streptavidin (Streptomyces avidinii) (UniProt P22629). The test can be described thus: compounds binding control protein streptavidin – biophysical, small-molecule microarray, 635/667 nm fluorescence, artefact control for SMM compound annotation, primary screen (AID 1147).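 Also: signal reflects streptavidin binding to arrayed compounds as a control protein.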 To be noted: higher = more signal.
Test [7] is described as follows: probe aInhba binding on compound microarray – biochemical, small-molecule microarray, 635/667 nm fluorescence, primary screen (AID 1148).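 Also: score merges 667nm spot fluorescence with signal-to-noise for antibody binding to printed compounds.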 As to conditions: higher = more signal.
The target in test [8] is Torsin-1A (Homo sapiens) (UniProt O14656). The test can be described thus: TOR1A wild-type binding on microarray – cell lysate, small-molecule microarray, lysate, 635/667 nm, primary screen (AID 1149). As to conditions: COS7 hTOR1A-WT lysate, 635 nm fluorescence, higher = more signal.
Chain of Torsin-1A (Homo sapiens) (O14656 whole entry, looked up): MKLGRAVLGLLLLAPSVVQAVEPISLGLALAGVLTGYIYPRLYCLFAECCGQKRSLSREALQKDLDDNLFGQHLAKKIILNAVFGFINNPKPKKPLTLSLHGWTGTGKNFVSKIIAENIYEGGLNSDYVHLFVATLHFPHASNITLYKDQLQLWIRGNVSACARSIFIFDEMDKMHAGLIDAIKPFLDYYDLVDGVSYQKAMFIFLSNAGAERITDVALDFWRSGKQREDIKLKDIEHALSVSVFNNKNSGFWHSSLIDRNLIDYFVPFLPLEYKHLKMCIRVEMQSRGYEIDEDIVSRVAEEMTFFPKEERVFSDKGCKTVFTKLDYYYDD
For test [9] the target is unchanged. The test can be described thus: torsin A mutant lysate binding on microarrays – cell lysate, small-molecule microarray, COS7 lysate, 635/667 nm fluorescence, primary screen (AID 1150).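 Also: score pools 667 nm emission and signal to noise measuring lysate protein binding.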 As to conditions: COS7 hTOR1A mutant lysate, 635 nm fluorescence, higher = more signal.
Test [10] has as its system Sonic hedgehog protein (Shh). The test can be described thus: Sonic hedgehog microarray binding compounds – biochemical, small-molecule microarray, 635/667 nm fluorescence, primary screen (AID 1151).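 Also: Shh protein binding to compounds spotted on small-molecule microarray slides; score combines spot fluorescence intensity with signal-to-noise across triplicate slides.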 To be noted: 635 nm fluorescence, higher = more signal.
The nature of test [11]: optical density shifts of acrAB sulA E. coli – strain DRC41, OD650, 48 h, E. coli filamentation inducer project, primary screen (AID 1152).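 Also: E. coli MC1000 strain DRC41 lacking acrAB efflux pump and sulA.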 To be noted: higher = more signal, called active from +8 up or from −8 down.
Test [12] is described as follows: probe aLefty1 binding on compound microarray – biochemical, small-molecule microarray, 635/667 nm fluorescence, primary screen (AID 1153).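 Also: score merges spot fluorescence with signal-to-noise ratio from the scanned slide images.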 To be noted: higher = more signal.
Test [13] can be described thus: plasmodial surface anion channel blockers, osmotic lysis – cell-based, P. falciparum Indochina, OD700, 1 h, primary screen (AID 1154). To be noted: P. falciparum Indochina infected RBC osmotic lysis, higher = more signal, called active from +8 up or from −8 down.
Test [14] in a line: plasmodial surface anion channel blockers, osmotic lysis – cell-based, P. falciparum Indochina, OD700, 2 h, primary screen (AID 1155).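 Also: lysis reports solute entry through the parasite surface anion channel PSAC.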 To be noted: P. falciparum Indochina infected erythrocytes, higher = more signal, called active from +8 up or from −8 down.
Test [15] in a line: changes in parasitized red cell lysis, either direction – P. falciparum Indochina, OD700, 3 h, PSAC antagonist project, primary screen (AID 1156). As to conditions: P. falciparum-infected erythrocytes, osmotic lysis, higher = more signal, called active from +8 up or from −8 down.
Test [16] is described as follows: plasmodial surface anion channel blockers, osmotic lysis – cell-based, P. falciparum Indochina, OD700, 18 h, primary screen (AID 1157). As to conditions: P. falciparum Indochina infected erythrocytes, osmotic lysis OD700, 18 h; higher = more signal, called active from +8 up or from −8 down.
Test [17] can be described thus: S6 kinase pathway phospho-S6 level changes – cell-based, A549, cytoblot, luminescence, serum-stimulated, primary screen (AID 1158).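 Also: serum-stimulated A549 lung adenocarcinoma cells; signal is phosphorylated S6 detected by cytoblot immunostaining with HRP secondary.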 To be noted: 5 h, higher = more signal.
For test [18], the target named is NADPH oxidase 2 (Homo sapiens) (UniProt P04839). The test can be described thus: compounds shifting NOX2 Amplex Red fluorescence – cell-based, HEK293-NOX2, PMA-stimulated, NOX inhibitor project, primary screen (AID 1159). Also: test concentration not given here. As to conditions: 45 min, higher = more signal, called active from +8 up or from −8 down.
Chain of NADPH oxidase 2 (Homo sapiens) (P04839 whole entry, looked up): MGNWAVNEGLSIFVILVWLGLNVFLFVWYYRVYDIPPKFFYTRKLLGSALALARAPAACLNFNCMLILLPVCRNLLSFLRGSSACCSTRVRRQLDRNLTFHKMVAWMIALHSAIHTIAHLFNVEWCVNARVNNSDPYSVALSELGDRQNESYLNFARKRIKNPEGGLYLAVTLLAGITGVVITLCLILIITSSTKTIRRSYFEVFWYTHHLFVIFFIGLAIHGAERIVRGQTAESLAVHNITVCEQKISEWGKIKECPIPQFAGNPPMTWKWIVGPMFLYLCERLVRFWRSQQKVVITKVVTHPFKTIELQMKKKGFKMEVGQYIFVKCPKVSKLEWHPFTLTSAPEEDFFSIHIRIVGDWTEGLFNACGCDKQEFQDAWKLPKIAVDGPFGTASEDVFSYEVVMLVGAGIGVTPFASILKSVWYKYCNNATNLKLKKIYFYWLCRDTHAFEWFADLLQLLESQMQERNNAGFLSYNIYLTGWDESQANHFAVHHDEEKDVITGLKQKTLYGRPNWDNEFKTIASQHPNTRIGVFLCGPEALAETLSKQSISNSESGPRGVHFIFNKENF
For test [19], the target named is NADPH oxidase 4 (Homo sapiens) (UniProt Q9NPH5). The test can be described thus: compounds shifting NOX4 Amplex Red fluorescence – cell-based, HEK293-NOX4, tetracycline-induced, NOX inhibitor project, primary screen (AID 1160). To be noted: HEK293-NOX4, Amplex Red H2O2 fluorescence, 45 min; higher = more signal, called active from +8 up or from −8 down.
Chain of NADPH oxidase 4 (Homo sapiens) (Q9NPH5 whole entry, looked up): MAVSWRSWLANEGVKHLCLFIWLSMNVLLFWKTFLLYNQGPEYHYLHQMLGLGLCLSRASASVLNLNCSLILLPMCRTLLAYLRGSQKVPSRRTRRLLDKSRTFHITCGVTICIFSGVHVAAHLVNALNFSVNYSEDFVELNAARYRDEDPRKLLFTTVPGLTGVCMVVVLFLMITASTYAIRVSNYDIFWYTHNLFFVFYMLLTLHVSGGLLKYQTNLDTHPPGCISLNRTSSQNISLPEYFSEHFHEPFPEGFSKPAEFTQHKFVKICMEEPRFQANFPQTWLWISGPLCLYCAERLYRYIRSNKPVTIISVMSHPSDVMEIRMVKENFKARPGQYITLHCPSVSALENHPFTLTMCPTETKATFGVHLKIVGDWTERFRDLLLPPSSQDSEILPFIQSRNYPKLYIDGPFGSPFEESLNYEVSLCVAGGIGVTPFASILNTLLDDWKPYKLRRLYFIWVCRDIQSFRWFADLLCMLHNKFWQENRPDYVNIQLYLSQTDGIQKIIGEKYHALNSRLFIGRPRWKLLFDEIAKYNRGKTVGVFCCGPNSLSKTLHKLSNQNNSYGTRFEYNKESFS
For test [20], the target named is NADPH oxidase 5 (Homo sapiens) (UniProt Q96PH1). The test can be described thus: compounds shifting NOX5 Amplex Red fluorescence – cell-based, HEK293-NOX5, NOX inhibitor project, primary screen (AID 1161). As to conditions: HEK293-NOX5, ionomycin, 45 min, higher = more signal.
Chain of NADPH oxidase 5 (Homo sapiens) (Q96PH1 whole entry, looked up): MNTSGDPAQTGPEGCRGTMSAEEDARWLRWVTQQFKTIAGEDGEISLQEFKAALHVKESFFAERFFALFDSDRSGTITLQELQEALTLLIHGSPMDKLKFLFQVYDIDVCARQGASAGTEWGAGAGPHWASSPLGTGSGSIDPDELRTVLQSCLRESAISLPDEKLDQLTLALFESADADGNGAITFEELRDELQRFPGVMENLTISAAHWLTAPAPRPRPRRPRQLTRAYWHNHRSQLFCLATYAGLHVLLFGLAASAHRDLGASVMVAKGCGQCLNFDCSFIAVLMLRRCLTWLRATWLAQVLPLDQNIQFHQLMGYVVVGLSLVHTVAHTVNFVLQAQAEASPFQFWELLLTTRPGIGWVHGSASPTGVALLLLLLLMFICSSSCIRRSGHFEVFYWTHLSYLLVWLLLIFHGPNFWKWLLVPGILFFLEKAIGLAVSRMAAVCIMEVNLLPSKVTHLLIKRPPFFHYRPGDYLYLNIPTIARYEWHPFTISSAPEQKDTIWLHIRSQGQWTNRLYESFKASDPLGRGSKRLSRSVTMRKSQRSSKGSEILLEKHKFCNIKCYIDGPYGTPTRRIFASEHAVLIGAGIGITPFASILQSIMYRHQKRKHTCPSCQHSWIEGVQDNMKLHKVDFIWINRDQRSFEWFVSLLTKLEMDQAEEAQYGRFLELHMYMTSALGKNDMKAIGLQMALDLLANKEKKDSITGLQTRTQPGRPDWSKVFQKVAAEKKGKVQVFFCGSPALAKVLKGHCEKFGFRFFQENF

Molecules are shown by their SMILES. Calls of active or inactive are those of the source. Unless noted, no rule for the calls is given here.

Chain of Streptavidin (Streptomyces avidinii) (P22629 whole entry, looked up): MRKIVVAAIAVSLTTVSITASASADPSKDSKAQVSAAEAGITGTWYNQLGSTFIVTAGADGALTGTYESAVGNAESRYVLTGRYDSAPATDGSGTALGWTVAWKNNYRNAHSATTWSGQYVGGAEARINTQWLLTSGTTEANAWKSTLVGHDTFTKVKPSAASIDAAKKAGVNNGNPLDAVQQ

For the compound `CC(C)(C)N1C(=O)[C@H]2[C@H]3[C@H](O)[C@H](O)CC(=NOC[C@@H](O)COCc4ccco4)[C@H]3CC[C@H]2C1=O`, the composite z-score in test [1] is -0.0267; in test [6], 0.422; in test [7], -0.0279; in test [8] it was 0.506; in test [9] it was 0.465; in test [10] it was -0.0386. The composite z-score in test [12] worked out at 0.21. Further, the z-score in test [2] was 0.186 (inactive); in test [3], -0.486 (inactive); in test [4], 0.701 (inactive); in test [5] it was -0.113 (inactive); in test [11], 0.0965 (inactive); in test [13], 1.18 (inactive). The z-score in test [14] was -0.423 (inactive); in test [15], 0.0556 (inactive); in test [16], 0.33 (inactive); in [17] it was -0.159; in test [18], 0.119 (inactive); in [19] it was 0.0791 (inactive). The z-score in test [20] was found to be 0.188.
Turning to `CCOC(=O)[C@H](Cc1ccccc1)NC(=O)CCC1CC(OC(=O)NCCc2ccc(F)cc2)CC2(CCCC(COC(=O)NCCOc3ccccc3)O2)O1` (stereo not given in full), the composite z-score in [1] is 0.424; in test [6], 0.751; in [7], -0.0762; in test [8] it was 0.227; in test [9], 1.11; in [10], 1.23. Further, the composite z-score in test [12] worked out at 0.0594. Besides, the z-score in [2] is -0.715 (inactive); in test [3], -0.661 (inactive); in [4] it was -0.253 (inactive); in test [5], 0.327 (inactive); in test [11], -0.558 (inactive); in test [13] it was -1.41 (inactive). Also, the z-score was 0.363 (inactive) in test [14]; -0.619 (inactive) in test [15]; 0.272 (inactive) in test [16]; -0.345 in [17]; 1.26 (inactive) in [18]; 0.767 (inactive) in test [19]. Besides, the z-score in [20] worked out at 0.471.
In the case of `CCOC(=O)[C@H](CC(C)C)NC(=O)CCC1CC(OC(=O)NCc2ccc3c(c2)OCO3)CC2(CCCC(COC(=O)NCCC(C)C)O2)O1` (stereo not given in full), the composite z-score in test [1] was 0.0093; in test [6] it was 0.0476; in [7], -0.128; in [8], -0.0916; in [9] it was -0.0963; in [10], 0.54. This compound yielded a composite z-score in [12] of -0.768. Besides, the z-score in test [2] is -0.172 (inactive); in test [3], -0.32 (inactive); in [4], -0.889 (inactive); in test [5], 0.128 (inactive); in test [11], -0.213 (inactive); in test [13] it was 2.17 (inactive). The z-score in [14] was -0.299 (inactive); in [15], -0.443 (inactive); in test [16], 0.0255 (inactive); in test [17] it was -0.0096; in test [18], 0.246 (inactive); in test [19], 0.115 (inactive). In addition, the z-score in test [20] is 0.165.
Take `COc1ccc(O[C@H]2C=C[C@@H](c3ccccc3)O[C@@H]2CON=C(C)CCN2CCCc3nc(C)c(C)cc32)cc1`: the composite z-score is 0.0474 in test [1]; 0.294 in test [6]; -0.0079 in test [7]; 0.476 in [8]; 0.46 in test [9]; 0.661 in test [10]. Also, the composite z-score in test [12] was 0.0341. Moreover, the z-score was -0.381 (inactive) in test [2]; -0.291 (inactive) in test [3]; 2.46 (inactive) in test [4]; 0.544 (inactive) in test [5]; 0.379 (inactive) in test [11]; 4.35 (inactive) in test [13]. In addition, the z-score in test [14] is 0.711 (inactive); in [15] it was 0.938 (inactive); in [16], 0.588 (inactive); in test [17] it was -0.121; in test [18], -1.81 (inactive); in test [19], -0.049 (inactive). For the same compound, the z-score in [20] is -0.297.

The values above are taken from PubChem BioAssay.
